CBX7 inh = blocks human CBX7 binding to H3K27me3 peptide | AlphaScreen His6-CBX7 / biotin-H3K27me3 peptide binding; stronger effect = lower value | normalised signal (fraction of DMSO) (test concentration not listed) | 66,000 tested, 1.1% active | AID 1224903; in the data active means normalised signal below about 0.5
Target sequence (O95931 whole entry, looked up): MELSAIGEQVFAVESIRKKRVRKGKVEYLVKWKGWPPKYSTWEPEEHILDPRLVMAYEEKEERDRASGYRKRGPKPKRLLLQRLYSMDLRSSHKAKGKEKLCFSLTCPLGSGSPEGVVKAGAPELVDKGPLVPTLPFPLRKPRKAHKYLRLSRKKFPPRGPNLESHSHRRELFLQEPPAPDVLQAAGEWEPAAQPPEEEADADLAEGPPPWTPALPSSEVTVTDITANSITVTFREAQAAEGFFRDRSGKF
* = called active by the depositor. Shown is part of a subset that was picked to be rich in hits.

How did COc1ccc(-n2nc(C(=O)N3CCC(C)CC3)c3ccccc3c2=O)c(OC)c1 do in these assays?
CBX7 inh: 0.98

How did COc1ccccc1C(=O)Nc1ccc2oc(-c3ccc(C(C)(C)C)cc3)nc2c1 do in these assays?
CBX7 inh: 0.8

Results for CC(=O)Nc1ccc(-n2c(/C=C/c3ccc(OC(F)F)cc3)nc3cc(Cl)ccc3c2=O)cc1 ?
CBX7 inh: 1.1

How did CC(CCc1ccccc1)NC(=O)c1ccc2c(c1)NC(=O)C1CCCN21 (stereo not given) do in these assays?
CBX7 inh: 0.91

Results for Cc1ccc(Nc2c(-c3ccc(N4CCOCC4)cc3)nc3ccccn23)cc1 ?
CBX7 inh: 1.1

Results for c1ccc(-c2csc(Nc3ncccn3)n2)nc1 ?
CBX7 inh: 0.0089*

How did COC(=O)c1c[nH]n2c(NCCc3ccccc3)c(-c3ccc(F)cc3)nc12 do in these assays?
CBX7 inh: 0.89

How did c1ccc(-c2csc(Nc3cccc4ccccc34)n2)cc1 do in these assays?
CBX7 inh: 0.82

Results for CCC(=O)N1CCc2cc(S(=O)(=O)N3CCCCC3C)ccc21 (stereo not given) ?
CBX7 inh: 0.94

How did Cc1ccccc1-c1nc(CS(=O)(=O)CC(=O)N2CCC(Cc3ccccc3)CC2)c(C)o1 do in these assays?
CBX7 inh: 0.49*

How did Oc1cccc(Nc2nc(-c3ccccn3)cs2)c1 do in these assays?
CBX7 inh: 0.19*

Results for Cc1cccc(Nc2nc(-c3ccccn3)cs2)c1 ?
CBX7 inh: 0.16*

How did CCOC(=O)c1cnc2c(C)cc(C)cc2c1Nc1ccc(F)cc1 do in these assays?
CBX7 inh: 1.2

How did COc1ccccc1-n1c(-c2ccc(C)cc2)cc2c1CC(C)(C)CC2=O do in these assays?
CBX7 inh: 0.32*

What do the screens show for `CN(C1CCCCC1)S(=O)(=O)c1ccc(C(=O)Nc2ccccc2-c2nc3ccccc3s2)cc1`?
CBX7 inh: 1.2

What do the screens show for `CCc1ccc(NS(=O)(=O)c2ccc3[nH]cc(C(=O)NCc4ccccn4)c(=O)c3c2)cc1`?
CBX7 inh: 1

How did COc1ccc(Cl)cc1C(=O)Nc1cc(-c2nc3ncccc3o2)ccc1C do in these assays?
CBX7 inh: 1

How did CCN1C(=O)c2ccccc2S(=O)c2ccc(C(=O)NCCCOC)cc21 (stereo not given) do in these assays?
CBX7 inh: 0.99

Results for COc1cccc(Nc2nc(C)nc3sc4c(c23)CCC4)c1 ?
CBX7 inh: 1

What do the screens show for `CN(Cc1ccccc1)C(=O)Cn1nc(Cc2ccncc2)c2ccccc2c1=O`?
CBX7 inh: 1

What do the screens show for `CC(=O)Nc1ccc(S(=O)(=O)Nc2cccc3cccnc23)cc1`?
CBX7 inh: 0.045*

Results for COc1ccccc1OCc1nc(C#N)c(N(C)C)o1 ?
CBX7 inh: 0.95

Results for CC1CCCCN1S(=O)(=O)c1ccc(C(=O)Nc2nc(-c3ccccn3)cs2)cc1 (stereo not given) ?
CBX7 inh: 0.19*

What do the screens show for `COc1ccc(-n2ccnc2SCC(=O)Nc2nc3ccc(C)cc3s2)cc1`?
CBX7 inh: 1.1

How did COc1cccc(-c2nc3cc(NC(=O)c4ccc(Cl)cc4Cl)ccc3o2)c1 do in these assays?
CBX7 inh: 0.88

Results for CCN1CCCC1CNC(=O)C1CCCN(c2nn3c(=O)cc(C)nc3s2)C1 (stereo not given) ?
CBX7 inh: 0.61

How did Cc1oc(-c2cccc(Cl)c2)nc1CS(=O)(=O)CC(=O)NCc1ccc2c(c1)OCO2 do in these assays?
CBX7 inh: 1

What do the screens show for `COc1ccc2c(c1)c(CC(=O)NC1CC1)c(C)n2C(=O)c1ccc(Cl)cc1`?
CBX7 inh: 0.89

How did CCOC(=O)N1CCc2c(sc(NCc3cccs3)c2C(=O)Nc2ccc(OC)cc2OC)C1 do in these assays?
CBX7 inh: 0.86

Results for O=C1CC(c2cccc(Cl)c2)Sc2ccccc2N1 (stereo not given) ?
CBX7 inh: 0.99

How did COc1ccc(C2C(C(=O)Nc3ccc(C)cn3)=C(C)NC3=C2C(=O)CCC3)cc1 (stereo not given) do in these assays?
CBX7 inh: 0.81

How did CCOC(=O)c1cnc2ccc(OC)cc2c1Nc1ccc(C)cc1 do in these assays?
CBX7 inh: 0.99

Results for CCCCNC(=O)c1ccc2nc(-c3ccco3)c(-c3ccco3)nc2c1 ?
CBX7 inh: 0.75

Results for CCOC(=O)c1cnc2cc(C(F)(F)F)ccc2c1N1CCN(c2ccccc2OC)CC1 ?
CBX7 inh: 0.86

What do the screens show for `CCCCN(CCCC)S(=O)(=O)c1ccc(C(=O)Nc2nnc(-c3cccs3)o2)cc1`?
CBX7 inh: 0.81

How did Cc1ccc(NC(=O)Cn2cnc3sc(C)c(C)c3c2=O)c(C)c1 do in these assays?
CBX7 inh: 1.1

How did Cc1ccnc(Nc2nc(-c3c(C)nc4cc(C)ccn34)cs2)c1 do in these assays?
CBX7 inh: 0.68

How did COc1ccc(OC)c(NCC(O)Cn2c3ccccc3c3ccccc32)c1 (stereo not given) do in these assays?
CBX7 inh: 0.3*

What do the screens show for `CCOC(=O)c1ccc(Nc2nnc(C(C)(C)C)c(=O)[nH]2)cc1`?
CBX7 inh: 0.5*

What do the screens show for `COc1ccc(S(=O)(=O)N(C)CCc2ccccn2)cc1`?
CBX7 inh: 0.94

Screening results deposited in PubChem BioAssay by Bradner/Qi Labs at DFCI.
